Assay results reported in PubChem BioAssay (EPA / NIEHS).
Activity calls are given as the source filed them. Rule for the calls: active = hit-call score of the fitted dose curve at least 0.9, where 1 is the maximum; inactive = score below 0.9.

How the values were obtained:
[1] = CEETOX_H295R_DOC: CeeTox H295R High-throughput Steroidogenesis Assay for DOC (AID 2283439); conditions: actives raise or lower the signal
Outline: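 H295R cells prestimulated 48 h with 10 uM forskolin, then exposed 48 h to test chemical (0.1% DMSO final). Medium 11-deoxycorticosterone measured by HPLC-MS/MS after MTBE extraction; bidirectional fit vs DMSO, viability checked by MTT in same wells.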

[2] = CEETOX_H295R_ESTRADIOL: CeeTox H295R High-throughput Steroidogenesis Assay for Estradiol (AID 2283440); conditions: actives raise or lower the signal;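 note: estradiol secreted into medium quantified by LC-MS/MS after dansyl derivatisation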
Outline: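 Estradiol in spent medium measured by LC-MS/MS after dansyl chloride derivatisation. Forskolin-primed (10 uM, 48 h) human adrenal H295R cells received test chemical 48 h at 0.1% DMSO; concentrations lowered until MTT viability >/=70%.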

[3] = CEETOX_H295R_ESTRONE: CeeTox H295R High-throughput Steroidogenesis Assay for Estrone (AID 2283441); conditions: actives raise or lower the signal;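 note: estrone secreted into medium measured by LC-MS/MS after dansyl derivatization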
Outline: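 H295R cells prestimulated 48 h with 10 uM forskolin, then exposed 48 h to chemicals in 0.1% DMSO final; estrone in medium extracted with MTBE, dansyl-derivatized, quantified by HPLC-MS/MS; bidirectional fitting versus DMSO, viability by MTT.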

[4] = read-out: Tumor necrosis factor receptor superfamily member 6 (Homo sapiens) (UniProt P25445); assay: LTEA_HepaRG_FAS: Life Technologies and Expression Analysis (LTEA) Assay for Fas cell surface death receptor (FAS) using HepaRG (AID 2283447); conditions: mRNA level, 48 h; actives raise or lower the signal
Outline: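 FAS transcript level was measured by TaqMan qRT-PCR against three housekeeping genes after 48 h chemical exposure. Cells were HepaRG, 0.5% DMSO vehicle, with a top concentration of 100 uM and half-log dilutions over eight points, in duplicate.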

[5] = read-out: Fatty acid synthase (Homo sapiens) (UniProt P49327); assay: LTEA_HepaRG_FASN: Life Technologies and Expression Analysis (LTEA) Assay for Fatty Acid Synthase (FASN) using HepaRG (AID 2283448); conditions: mRNA level, 48 h; actives raise or lower the signal;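 for AC50: differentiated human HepaRG liver cells in serum-free induction medium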
Outline: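 Differentiated HepaRG cells in serum-free induction medium exposed 48 h in duplicate to eight half-log concentrations, top 100 uM, 0.5% DMSO. FASN mRNA by qRT-PCR normalised to ACTB, GAPDH, POLR2A; bidirectional fit versus DMSO.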

[6] = read-out: Cyclin D2 (CCND2), CCND2 (gene 894); assay: LTEA_HepaRG_CCND2: Life Technologies and Expression Analysis (LTEA) Assay for Cyclin D2 (CCND2) using HepaRG (AID 2283449); conditions: mRNA level, 48 h; actives raise or lower the signal
Outline: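 Read-out is CCND2 mRNA level measured by qRT-PCR in human HepaRG liver cells and normalised to three housekeeping genes. Chemicals were applied for 48 h at up to 100 uM, with gain or loss fitted relative to 0.5% DMSO.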

[7] = read-out: Cyclin Dependent Kinase Inhibitor 1A (CDKN1A), CDKN1A (gene 1026); assay: LTEA_HepaRG_CDKN1A: Life Technologies and Expression Analysis (LTEA) Assay for Cyclin Dependent Kinase Inhibitor 1A (CDKN1A) using HepaRG (AID 2283450); conditions: mRNA level, 48 h; actives raise or lower the signal
Outline: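 Expression quantified by Fluidigm qRT-PCR with ACTB, GAPDH and POLR2A normalization, fitted bidirectionally against 0.5% DMSO. Cells: HepaRG, plated 48 h then treated 48 h in serum-free induction medium, top concentration 100 uM with half-log dilutions.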

[8] = read-out: Cyclin D1 (CCND1), CCND1 (gene 595); assay: LTEA_HepaRG_CCND1: Life Technologies and Expression Analysis (LTEA) Assay for Cyclin D1 (CCND1) using HepaRG (AID 2283451); conditions: mRNA level, 48 h; actives raise or lower the signal
Outline: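 Expression of CCND1 was quantified by qRT-PCR on Fluidigm arrays using ACTB, GAPDH and POLR2A as reference genes. HepaRG cultures, plated 48 h beforehand, were dosed for 48 h at up to 100 uM (half-log, 8 points) in 0.5% DMSO.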

[9] = read-out: catalase (CAT), CAT (gene 847); assay: LTEA_HepaRG_CAT: Life Technologies and Expression Analysis (LTEA) Assay for catalase (CAT) using HepaRG (AID 2283452); conditions: mRNA level, 48 h; actives raise or lower the signal;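 for AC50: TaqMan qRT-PCR signal normalized to ACTB GAPDH and POLR2A housekeeping genes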
Outline: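 Expression of CAT was quantified by TaqMan qRT-PCR with ACTB/GAPDH/POLR2A normalization after 48 h chemical exposure of HepaRG. Eight-point half-log series, top 100 uM, in 0.5% DMSO; gain or loss fitted against vehicle.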

[10] = read-out: flavin-containing dimethylaniline monooxygenases 3 (FMO3), FMO3 (gene 2328); assay: LTEA_HepaRG_FMO3: Life Technologies and Expression Analysis (LTEA) Assay for flavin-containing dimethylaniline monooxygenases 3 (FMO3) using HepaRG (AID 2283453); conditions: mRNA level, 48 h; actives raise or lower the signal;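 for AC50: differentiated human HepaRG liver cells in serum-free induction medium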
Outline: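 Differentiated HepaRG cells in serum-free induction medium, exposed 48 h in duplicate to 8 half-log concentrations up to 100 uM in 0.5% DMSO. FMO3 mRNA by qRT-PCR, normalized to ACTB, GAPDH, POLR2A; bidirectional fit vs DMSO.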

[11] = read-out: Cytochrome P450 (CYP1A1), CYP1A1 (gene 1543); assay: LTEA_HepaRG_CYP1A1: Life Technologies and Expression Analysis (LTEA) Assay for Cytochrome P450 (CYP1A1) using HepaRG (AID 2283454); conditions: mRNA level, 48 h; actives raise or lower the signal
Outline: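 CYP1A1 transcript levels measured by Fluidigm qRT-PCR against three housekeeping genes, 48 h after chemical dosing of human HepaRG cells (highest concentration 100 uM, half-log steps, 0.5% DMSO vehicle). Gain or loss of signal fitted relative to DMSO.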

[12] = read-out: CFLAR gene, CFLAR (gene 8837); assay: LTEA_HepaRG_CFLAR: Life Technologies and Expression Analysis (LTEA) Assay for CFLAR gene using HepaRG (AID 2283455); conditions: mRNA level, 48 h; actives raise or lower the signal
Outline: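 HepaRG, 48 h exposure, 8-pt conc-response (100 uM top, half-log), 0.5% DMSO vehicle, duplicates. CFLAR expression by qRT-PCR; ACTB/GAPDH/POLR2A normalization; gain or loss fit vs DMSO baseline.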

[13] = read-out: Forkhead box O1 (FOXO1), FOXO1 (gene 2308); assay: LTEA_HepaRG_FOXO1: Life Technologies and Expression Analysis (LTEA) Assay for Forkhead box O1 (FOXO1) using HepaRG (AID 2283456); conditions: mRNA level, 48 h; actives raise or lower the signal
Outline: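 Readout is FOXO1 transcript level by multiplexed qRT-PCR against three housekeeping genes, curve-fitted in both directions relative to 0.5% DMSO vehicle. Human HepaRG cultures received chemicals for 48 h, up to 100 uM in half-log steps.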

[14] = CEETOX_H295R_TESTO: CeeTox H295R High-throughput Steroidogenesis Assay for Testosterone (TESTO) (AID 2283457); conditions: actives raise or lower the signal;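 for AC50: cells exposed to chemicals for 48 h before medium collection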
Outline: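 Testosterone secreted into the medium over 48 h by H295R cells (maximum passage 10) was quantified by LC-MS/MS after MTBE extraction. Fitted in both directions against DMSO, with concentrations diluted until MTT viability was ≥70%.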

[15] = read-out: growth arrest and DNA damage 45 (GADD45A), GADD45A (gene 1647); assay: LTEA_HepaRG_GADD45A: Life Technologies and Expression Analysis (LTEA) Assay for growth arrest and DNA damage 45 (GADD45A) using HepaRG (AID 2283458); conditions: mRNA level, 48 h; actives raise or lower the signal
Outline: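 Differentiated HepaRG cells exposed 48 h in serum-free induction medium to 8 concentrations, top 100 uM in half-log steps, 0.5% DMSO. GADD45A mRNA quantified by qRT-PCR, normalized to ACTB, GAPDH and POLR2A; bidirectional fit versus DMSO.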

[16] = read-out: Forkhead box O3 (FOXO3), FOXO3 (gene 2309); assay: LTEA_HepaRG_FOXO3: Life Technologies and Expression Analysis (LTEA) Assay for Forkhead box O3 (FOXO3) using HepaRG (AID 2283459); conditions: mRNA level, 48 h; actives raise or lower the signal
Outline: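 HepaRG, 48 h post-dose; 8 conc., half-log from 100 uM, 0.5% DMSO, duplicates; serum-free induction medium. Readout: FOXO3 mRNA, TaqMan qRT-PCR, housekeeping-normalized. Bidirectional curve fit vs DMSO baseline.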

[17] = read-out: ABC Transporter (ABCB1), ABCB1 (gene 5243); assay: LTEA_HepaRG_ABCB1: Life Technologies and Expression Analysis (LTEA) Assay for ABC Transporter (ABCB1) using HepaRG (AID 2283460); conditions: mRNA level, 48 h; actives raise or lower the signal
Outline: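 Expression of ABCB1 was quantified by qRT-PCR against three housekeeping genes after human HepaRG cultures received test chemicals for 48 hours. Concentrations spanned eight half-log steps topping at 100 uM in 0.5% DMSO; gain or loss of signal was fitted relative to vehicle.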

[18] = read-out: growth arrest and DNA damage 45 (GADD45B), GADD45B (gene 4616); assay: LTEA_HepaRG_GADD45B: Life Technologies and Expression Analysis (LTEA) Assay for growth arrest and DNA damage 45 (GADD45B) using HepaRG (AID 2283461); conditions: mRNA level, 48 h; actives raise or lower the signal
Outline: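 Transcript level quantified by Fluidigm TaqMan qRT-PCR with three housekeeping genes for normalization, analyzed for up- or down-regulation against 0.5% DMSO. HepaRG cultures dosed 48 h at eight half-log concentrations up to 100 uM, duplicates.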

[19] = read-out: ABC Transporter (ABCC3), ABCC3 (gene 8714); assay: LTEA_HepaRG_ABCC3: Life Technologies and Expression Analysis (LTEA) Assay for ABC Transporter (ABCC3) using HepaRG (AID 2283462); conditions: mRNA level, 48 h; actives raise or lower the signal
Outline: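 Transcript level by TaqMan qRT-PCR, normalised to three housekeeping genes, fitted in both directions relative to vehicle. Chemicals tested in duplicate at eight half-log concentrations up to 100 uM for 48 h on HepaRG cells (0.5% DMSO).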

[20] = read-out: ABC Transporter (ABCB11), ABCB11 (gene 8647); assay: LTEA_HepaRG_ABCB11: Life Technologies and Expression Analysis (LTEA) Assay for ABC Transporter (ABCB11) using HepaRG (AID 2283463); conditions: mRNA level, 48 h; actives raise or lower the signal
Outline: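 ABCB11 transcript levels are read by Fluidigm TaqMan qRT-PCR after 48 h chemical treatment of human HepaRG cells. Concentrations span 100 uM downward in half-log steps with 0.5% DMSO; gain or loss is fitted against DMSO controls.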

Measured: AC50

Chain of Fatty acid synthase (Homo sapiens) (P49327 whole entry, looked up): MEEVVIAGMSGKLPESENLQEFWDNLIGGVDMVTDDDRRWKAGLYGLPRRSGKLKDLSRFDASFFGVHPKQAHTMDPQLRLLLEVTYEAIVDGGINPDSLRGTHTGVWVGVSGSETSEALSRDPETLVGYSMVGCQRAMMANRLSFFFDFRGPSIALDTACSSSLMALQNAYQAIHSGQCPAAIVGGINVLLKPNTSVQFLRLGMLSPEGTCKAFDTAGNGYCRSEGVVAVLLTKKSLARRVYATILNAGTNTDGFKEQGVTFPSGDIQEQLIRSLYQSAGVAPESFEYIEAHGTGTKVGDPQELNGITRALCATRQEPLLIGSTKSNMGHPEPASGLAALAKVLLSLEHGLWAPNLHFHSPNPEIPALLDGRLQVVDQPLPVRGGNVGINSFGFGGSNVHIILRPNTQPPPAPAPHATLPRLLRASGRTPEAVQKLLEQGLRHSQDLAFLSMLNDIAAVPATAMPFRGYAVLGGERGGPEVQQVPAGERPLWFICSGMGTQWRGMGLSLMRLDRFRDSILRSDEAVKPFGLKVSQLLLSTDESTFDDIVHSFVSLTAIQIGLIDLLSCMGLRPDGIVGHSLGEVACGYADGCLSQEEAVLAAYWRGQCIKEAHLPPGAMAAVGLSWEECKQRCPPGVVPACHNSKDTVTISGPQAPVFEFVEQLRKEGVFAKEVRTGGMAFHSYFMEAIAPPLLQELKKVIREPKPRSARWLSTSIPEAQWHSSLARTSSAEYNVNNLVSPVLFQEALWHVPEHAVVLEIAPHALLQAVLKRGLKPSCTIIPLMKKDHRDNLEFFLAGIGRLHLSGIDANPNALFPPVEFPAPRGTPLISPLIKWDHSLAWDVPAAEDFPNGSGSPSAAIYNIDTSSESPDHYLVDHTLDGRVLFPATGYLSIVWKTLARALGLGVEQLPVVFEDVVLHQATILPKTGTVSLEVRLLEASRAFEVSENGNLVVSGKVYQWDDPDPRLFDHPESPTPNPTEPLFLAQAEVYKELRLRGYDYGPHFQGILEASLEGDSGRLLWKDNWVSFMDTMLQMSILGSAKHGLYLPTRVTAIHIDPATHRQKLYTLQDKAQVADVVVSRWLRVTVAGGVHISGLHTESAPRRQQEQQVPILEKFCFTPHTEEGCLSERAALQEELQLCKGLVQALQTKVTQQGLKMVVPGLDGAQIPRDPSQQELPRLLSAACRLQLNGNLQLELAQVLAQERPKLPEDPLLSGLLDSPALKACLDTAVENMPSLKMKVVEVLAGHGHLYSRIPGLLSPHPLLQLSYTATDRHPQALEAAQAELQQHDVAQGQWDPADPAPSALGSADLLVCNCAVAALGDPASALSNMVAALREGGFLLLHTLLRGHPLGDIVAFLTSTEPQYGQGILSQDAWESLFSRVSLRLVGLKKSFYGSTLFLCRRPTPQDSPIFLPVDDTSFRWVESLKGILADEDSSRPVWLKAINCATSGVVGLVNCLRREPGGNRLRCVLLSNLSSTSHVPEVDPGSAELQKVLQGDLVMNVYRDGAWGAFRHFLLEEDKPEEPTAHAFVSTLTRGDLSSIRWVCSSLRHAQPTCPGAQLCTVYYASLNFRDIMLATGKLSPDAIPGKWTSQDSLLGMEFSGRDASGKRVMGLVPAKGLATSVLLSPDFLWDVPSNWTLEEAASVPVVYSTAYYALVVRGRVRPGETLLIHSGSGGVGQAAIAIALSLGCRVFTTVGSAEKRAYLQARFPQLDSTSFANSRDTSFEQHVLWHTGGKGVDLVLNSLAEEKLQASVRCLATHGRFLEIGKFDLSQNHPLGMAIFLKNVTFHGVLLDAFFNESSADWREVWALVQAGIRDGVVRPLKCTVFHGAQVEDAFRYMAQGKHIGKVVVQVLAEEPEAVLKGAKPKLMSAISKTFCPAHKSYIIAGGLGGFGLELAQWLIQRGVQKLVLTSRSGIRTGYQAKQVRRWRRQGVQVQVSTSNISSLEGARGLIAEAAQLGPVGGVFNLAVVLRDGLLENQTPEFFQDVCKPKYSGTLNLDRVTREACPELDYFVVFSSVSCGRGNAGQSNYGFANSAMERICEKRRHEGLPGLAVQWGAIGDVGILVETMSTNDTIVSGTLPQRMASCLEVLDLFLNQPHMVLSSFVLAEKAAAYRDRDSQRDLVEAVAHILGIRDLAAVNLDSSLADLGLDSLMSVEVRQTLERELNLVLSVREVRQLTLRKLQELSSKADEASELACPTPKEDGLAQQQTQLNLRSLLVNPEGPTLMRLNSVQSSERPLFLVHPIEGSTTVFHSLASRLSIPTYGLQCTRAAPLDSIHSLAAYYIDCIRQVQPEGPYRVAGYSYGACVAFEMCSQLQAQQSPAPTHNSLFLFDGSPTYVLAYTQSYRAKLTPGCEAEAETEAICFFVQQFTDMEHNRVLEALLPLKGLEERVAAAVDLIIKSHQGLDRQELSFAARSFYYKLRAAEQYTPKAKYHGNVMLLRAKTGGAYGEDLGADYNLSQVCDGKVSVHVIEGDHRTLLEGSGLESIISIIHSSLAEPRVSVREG

CC(=O)S[C@@H]1CC2=CC(=O)CC[C@]2(C)[C@H]2CC[C@@]3(C)[C@@H](CC[C@@]34CCC(=O)O4)[C@H]12
active: [5] 37.3 µM | [9] 60.7 µM | [10] 60.3 µM | [14] 0.828 µM
not listed: [20]
inactive: all other assays above

CCOC(=O)C(C)Oc1ccc(Oc2cnc3cc(Cl)ccc3n2)cc1 (centres undefined)
active: [11] 18.5 µM
not listed: [2] | [3] | [5] | [10] | [14] | [20]
inactive: all other assays above

CCSC(=O)N(CC(C)C)CC(C)C
active: [11] 50 µM
not listed: [1] | [2] | [3] | [10] | [14]
inactive: all other assays above

CCNc1nc(N)nc(Cl)n1
not listed: [1] | [2] | [3] | [5] | [10] | [14] | [20]
inactive: all other assays above

CCOC(=O)C(C)Oc1ccc(Oc2nc3ccc(Cl)cc3o2)cc1 (centres undefined)
active: [11] 56.7 µM
not listed: [1] | [2] | [3] | [5] | [6] | [10] | [14] | [20]
inactive: all other assays above

COC(=O)CSc1cc(N=c2sc(=O)n3n2CCCC3)c(F)cc1Cl
active: [11] 64.9 µM | [17] 25.6 µM
not listed: [1] | [2] | [3] | [5] | [10] | [14] | [20]
inactive: all other assays above

O=C(c1ccccc1)C1CCCCC1
not listed: [1] | [2] | [3] | [5] | [10] | [14] | [20]
inactive: all other assays above

CC(C)CCCCCCc1ccc(O)cc1
active: [11] 50 µM
not listed: [1] | [2] | [3] | [5] | [10] | [14] | [20]
inactive: all other assays above

COCCO
not listed: [1] | [2] | [3] | [4] | [6] | [14] | [20]
inactive: all other assays above

CCCCOCCOCCOCc1cc2c(cc1CCC)OCO2
active: [11] 12.9 µM | [17] 4.01 µM
not listed: [1] | [2] | [3] | [5] | [20]
inactive: all other assays above

CCCCOC(=O)C(C)Oc1ccc(Oc2ccc(C(F)(F)F)cn2)cc1 (centres undefined)
active: [11] 9.92 µM
not listed: [1] | [2] | [3] | [5] | [6] | [10] | [14]
inactive: all other assays above

CCCOC(=O)NCCCN(C)C
not listed: [1] | [2] | [3] | [5] | [10] | [14] | [20]
inactive: all other assays above

O=C(c1ccc(O)cc1O)c1ccc(O)cc1O
not listed: [1] | [2] | [3] | [5] | [14] | [20]
inactive: all other assays above

CCCCCCC(C)OC(=O)COc1nc(F)c(Cl)c(N)c1Cl (centres undefined)
not listed: [1] | [2] | [3] | [5] | [14] | [20]
inactive: all other assays above
